Results as given in PubChem BioAssay (NCATS).
Inconclusive results are not listed. Values without a mark were called inactive. The source made the active and inactive calls. Calls follow the shape of the dose curve; as a rule, active = well fitted inhibition curve with a large enough effect; inconclusive = small, poorly fitted or top-dose-only effect; inactive = flat fitted curve, though single readings scatter.

Experiments:
[1] = tested on: HEK293; test: Cytotoxic Profiling of Annotated Libraries Using Quantitative High-Throughput Screening (AID 1296008); settings: Five cell lines viability, CellTiter-Glo ATP luminescence, 48-72 h; max response: hits give low values; as to max response: % is scaled to controls: 0 for no effect and ±100 for the full control effect
Procedure, shortened: (§1)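 Compounds were pin-transferred onto cells and incubated 48 or 72 hr at 37 degree Celsius, 95% humidity. CellTiter-Glo was added, plates sat 10 min at room temperature, then ATP-coupled luminescence was imaged as the viability read-out.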

[2] = tested on: KB-3-1; test: as above; settings: Five cell lines viability, CellTiter-Glo ATP luminescence, 48-72 h; max response: hits give low values
Procedure, shortened: as §1

[3] = tested on: NIH3T3; test: as above; settings: Five cell lines viability, CellTiter-Glo ATP luminescence, 48-72 h; max response: hits give low values
Procedure, shortened: as §1

[4] = tested on: HaCat; test: as above; settings: Five cell lines viability, CellTiter-Glo ATP luminescence, 48-72 h; max response: hits give low values
Procedure, shortened: as §1

[5] = tested on: MCC-13; test: qHTS assay to identify novel small-molecules to repurpose for Merkel cell carcinoma treatment (AID 1296009); settings: MCC and control cell lines, CellTiter-Glo viability, 72 h; series mostly up to 46 µM
Procedure, shortened: (§2)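 qHTS format: cells treated with library compounds in DMSO across 8 (NPC) or 11 (MIPE) concentrations. Readout after 72 hr at 37 degree celsius was CellTiter-Glo luminescence.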

[6] = tested on: HACAT; test: as above; settings: MCC and control cell lines, CellTiter-Glo viability, 72 h; at 44.8 µM (top of the series) unless noted
Procedure, shortened: as §2

[7] = tested on: TAB165; test: qHTS profiling for inhibitors of Plasmodium falciparum proliferation (AID 504749); settings: P. falciparum in erythrocytes, SYBR Green DNA, 72 h; series mostly up to 28.7 µM
Procedure, shortened: (§3)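 Parasite proliferation within erythrocytes, 72 h exposure. Endpoint: SYBR Green I fluorescence after overnight lysis at room temperature. Controls: 0.29 uM artemisinin, DMSO.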

[8] = tested on: W2; test: as above; settings: P. falciparum in erythrocytes, SYBR Green DNA, 72 h; series mostly up to 28.7 µM
Procedure, shortened: as §3

[9] = tested on: HEK293T; test: qHTS assay to identify novel small-molecules to repurpose for Merkel cell carcinoma treatment (AID 1296009); settings: MCC and control cell lines, CellTiter-Glo viability, 72 h; series mostly up to 44.8 µM
Procedure, shortened: as §2
Also: nearly all actives have a fitted effect of over 60% in size.
Potency is read from the fitted curve at half-maximal effect.

C[C@H](NCc1ccc(OCc2cccc(F)c2)cc1)C(N)=O
Potency [1]: 11.8 µM (active)
Potency [2]: 9.35 µM (active)
Potency [3]: 4.18 µM (active)

CCCCCCCCc1ccc(CCC(N)(CO)CO)cc1
Potency [1]: 26.4 µM (active)
Potency [4]: 18.7 µM (active)
Potency [5]: inactive

N#CC(=C(N)Sc1ccc(N)cc1)c1ccccc1C(F)(F)F
Potency [4]: 1.66 µM (active)
max response [2]: -9.42%

CN1[C@H]2CC(OC(=O)[C@@H](CO)c3ccccc3)C[C@H]1[C@H]1O[C@H]12 (stereo partly specified)
outcome [6]: inactive [at 17.4 µM]
Potency [5]: inactive

CCOC(=O)[C@H](CCc1ccccc1)N[C@@H](C)C(=O)N1[C@@H](C(=O)O)C[C@H]2CCC[C@@H]21
Potency [1]: 18.7 µM (active)
Potency [4]: 37.2 µM (active)
Potency [5]: inactive

CC(C)(C)c1nc2c3cc[nH]c(=O)c3c3cc(F)ccc3c2[nH]1
Potency [4]: 6.62 µM (active)
max response [2]: -11.6%

CC(C)n1cnc2c(NCCc3ccc(O)cc3)nc(-c3csc4ccccc34)nc21
max response [3]: -7.93%
Potency [5]: inactive

NC(=O)N1CCC(CC(=O)N2CCC([C@H]3c4ncc(Br)cc4CCc4cc(Cl)cc(Br)c43)CC2)CC1
Potency [4]: 10.5 µM (active)
max response [3]: -22.6%
Potency [5]: inactive

C[N+](C)([O-])CCNc1ccc(NCC[N+](C)(C)[O-])c2c1C(=O)c1c(O)ccc(O)c1C2=O
max response [4]: -8.98%
Potency [3]: 0.0935 µM (active)

CCCCCCCCCCCC(CC1OC(=O)C1CCCCCC)OC(=O)C(CC(C)C)NC=O (stereo unspecified)
Potency [7]: 0.398 µM (active)
Potency [8]: 0.675 µM (active)
outcome [4]: inactive
max response [2]: 7.07%
max response [3]: 0.608%
outcome [6]: inactive
Potency [5]: inactive

CN1CCCN(C(=O)c2cccc(-c3ccc(C=C4C(=O)Nc5ccc(Cl)cc54)o3)c2)CC1
Potency [1]: 1.32 µM (active)
Potency [2]: 23.5 µM (active)

CCCNC(=O)[C@H]1O[C@H]1C(=O)N[C@H](C(=O)N1CCC[C@@H]1C(=O)OC)C(C)CC (stereo partly specified)
Potency [1]: 10.5 µM (active)
outcome [4]: inactive
outcome [6]: inactive
Potency [5]: 20.9 µM (active)

Cc1cnn(C)c1C(=O)Nc1cc(Nc2ccc3c(C=Cc4ccccn4)n[nH]c3c2)ccc1F
Potency [1]: 3.72 µM (active)
Potency [3]: 13.2 µM (active)

CCc1ccc(C(=O)Nc2cc(CN3CCN(C)CC3)cc(C(F)(F)F)c2)cc1C#Cc1cnc2ccnn2c1
Potency [1]: 10.5 µM (active)
Potency [2]: 8.33 µM (active)

CC(C)[C@H](CO)Nc1nc(Nc2cccc(Cl)c2)c2ncn(C(C)C)c2n1
Potency [4]: 16.6 µM (active)
Potency [3]: 10.5 µM (active)

C[C@H]1[C@@H](OC(=O)CCC(=O)O)O[C@@H]2O[C@@]3(C)CC[C@@H]4[C@H](C)CC[C@@H]1[C@@]24OO3
Potency [1]: 2.35 µM (active)
Potency [2]: 18.7 µM (active)
Potency [3]: 20.9 µM (active)

COc1ccc(Nc2cc(-c3cnc(N)nc3)nc(N3CCOCC3)n2)cn1
Potency [4]: 2.64 µM (active)
Potency [2]: 2.96 µM (active)
Potency [3]: 3.32 µM (active)

Cc1ccc(-n2[nH]c(C)c(N=Nc3cccc(-c4cccc(C(=O)O)c4)c3O)c2=O)cc1C
Potency [4]: 21.1 µM (active)
max response [2]: -13.9%
Potency [5]: inactive

O=S(=O)(O)CCSSCCS(=O)(=O)O
max response [4]: -4.2%
max response [2]: 4.37%
max response [3]: -4.2%
Potency [9]: inactive
Potency [5]: inactive

N#CC(=Cc1ccc(O)c(O)c1)C(=O)NCc1ccccc1
max response [4]: -2.31%
outcome [2]: inactive
Potency [5]: inactive

CCC(C(=O)O)C1CCC(C)C(C(C)C(O)C(C)C(=O)C(CC)C2OC3(C=CC(O)[C@@]4(CC[C@](C)(C5CC[C@@](O)(CC)C(C)O5)O4)O3)C(C)CC2C)O1 (stereo partly specified)
Potency [7]: 0.708 µM (active)
Potency [8]: 0.757 µM (active)
Potency [1]: 1.18 µM (active)
Potency [3]: 8.33 µM (active)
Potency [5]: 10.5 µM (active)

C=CC(=O)Nc1cc(NC(=O)c2ccc(C)c(NC(=O)c3ccno3)c2)cc(C(F)(F)F)c1
outcome [4]: inactive
max response [3]: -0.953%
outcome [6]: inactive
Potency [5]: inactive

CC[C@]12C=CCN3CC[C@@]4(c5cc([C@@]6(C(=O)OC)C[C@H]7C[C@@H](C(C)(F)F)CN(Cc8c6[nH]c6ccccc86)C7)c(OC)cc5N(C)[C@H]4[C@@](O)(C(=O)OC)[C@H]1OC(C)=O)[C@@H]32
max response [4]: -0.147%
Potency [2]: 0.0105 µM (active)

O=c1c(O)c(-c2ccc(O)c(O)c2)oc2cc(O)ccc12
outcome [4]: inactive
outcome [6]: inactive
Potency [5]: inactive

CC(C)Oc1ccc(C(=O)N[C@H](CNC(=O)CN(C)C)Cc2ccc(-c3cn4cccc([C@H](C)O)c4n3)cc2)cc1Cl
Potency [1]: 0.372 µM (active)
Potency [2]: 0.332 µM (active)

C[C@]12CC[C@@H]3c4ccc(O)cc4CC[C@H]3[C@H]1CC[C@H]2O
Potency [1]: 20.9 µM (active)
Potency [2]: 11.8 µM (active)
Potency [5]: inactive

CCCCCN=C(N)NN=Cc1c[nH]c2ccc(OC)cc12
Potency [1]: 7.43 µM (active)
Potency [2]: 10.5 µM (active)
Potency [3]: 13.2 µM (active)

CCc1cnn2c(NCc3ccc[n+]([O-])c3)cc(N3CCCC[C@@H]3CCO)nc12
Potency [3]: 0.105 µM (active)
